The target of the first assay is T1, ETS1 (UniProt P14921).
T1 sequence: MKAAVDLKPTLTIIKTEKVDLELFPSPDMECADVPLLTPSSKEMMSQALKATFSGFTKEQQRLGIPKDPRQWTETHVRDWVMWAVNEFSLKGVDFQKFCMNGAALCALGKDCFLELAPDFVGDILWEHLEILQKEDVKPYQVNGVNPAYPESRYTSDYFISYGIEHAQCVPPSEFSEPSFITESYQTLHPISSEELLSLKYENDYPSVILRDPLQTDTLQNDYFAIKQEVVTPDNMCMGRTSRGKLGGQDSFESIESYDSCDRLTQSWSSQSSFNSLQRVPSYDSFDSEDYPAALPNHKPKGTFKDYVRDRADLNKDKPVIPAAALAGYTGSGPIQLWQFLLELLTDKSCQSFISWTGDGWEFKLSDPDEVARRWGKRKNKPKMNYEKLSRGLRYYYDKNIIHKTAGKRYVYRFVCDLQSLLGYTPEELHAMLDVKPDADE
The assay is described as follows: ETS1 binding intensity (PBM fluorescence), ETS1 alone (arbitrary fluorescence units); higher = stronger binding. To be noted: ETS1 concentration 1 nM; RUNX1 concentration 0 nM.
For CGAGCTCGCAAGAGGAAACCGCGGCGCGGAGGCAGC, the ETS1 binding intensity was found to be 681. On the same count and under the same terms, to CAGCAAGCGTCCAGGAAGTGTGTGGGGGAGGTGTGG belongs 2010; to GACGGGATGTAGGTTTTCAGCCGTGGCCACAGGAGA, 496. On the same count and under the same terms, to TCCCCTGTCTTCCGGAGGCTGCGGCGCAGCGGCGCA belongs 403; to CGGGCCCGACGGAAACCATGTTTGTGGCTCGCAGCA, 744; to CCATGCGCTGCTTCCTTCCACTTACCGCCCTCGCAC, 523.

With GCTTTGCAGTTTCCTCTGTGGAACACCACACACAGT, the ETS1 binding intensity was 418. Still for that read-out and setting: the value for TCAGTGCACTCGGATGTTGGCCGCAGTTGGGGTTAT was 453; that for TCCCGAGAGTGCGGCGGAAACCACGCGGCGCCGCCG was 1360; that for TTCTCTGATTTTCCTTCCGCTCCCACAGCCTCTCCC was 697. Still for that read-out and setting: to TGGGGGCGGAAGCCTAAACCCCTCCCGCAGCCAGTC belongs 625; to GCCTGAAGCAGAGGATGTGGCTTCTGGCCCTCCCCT, 1460; to AGCCGGAGGCGGAAGGAGCAGCGCTACCGCAGCGTC, 639. Same read-out and setting: the value for CTCAGAGGCACCAAGGGAAGTGGTTAAAACAGAAAG was 677; that for AATATAGGAAGTGTCAGCTAGGGAACTCAACCACAA was 496; that for TGGGATTCTCACTTCCGATCAGCGGTCCTGAACCCG was 707. Sequence GGAGCGGCGGAAGGGAGCTTGCGGCGGGAGGCTGAA showed an ETS1 binding intensity of 423. Same read-out and setting: the value for TTCTCCACTTCCTTCTTTACCTCACCTACCACATAA was 568.

In the next assay the target is T1, ETS1. The experiment in a line: ETS1 binding intensity (PBM fluorescence) in presence of RUNX1, normalised to ETS1-only experiment (arbitrary fluorescence units); higher = stronger binding. The conditions noted are these: ETS1 concentration 1 nM; RUNX1 concentration 25 nM.
With CTGGCAGGCCTCACTTCCTCACCACATGGCCCTCCC, the ETS1 binding intensity was 640. On the same count and under the same terms, to GCTGCGCAGAGGAAACCAGGCTTGTTGGTTTTCATG belongs 457. Same read-out and setting: the value for GGGGGCAGGAAGCAGTGCAGCTCCTTAACCCACTTC was 892; that for TGGTGTGACCAGGATGTGAACCGCGGCAAGCTGCCT was 992.

Regarding CTTTCGCTTCCTTTCCCCGCCTCTTAGTCCCGCAGA, the ETS1 binding intensity was found to be 363. The same measure, in the same setting: the value for GTGTTGGGTGGCTTCCTGCGGCGTTTCCACTCTCGC was 504; that for TCTCTCTACGGAAGCTGGTAGGGCTGTGGGTGCTTC was 810. Still for that read-out and setting: the value for GGGCTTCCGGCTGAACCCATGGCTGCGGGCTGTGCT was 329. The same measure, in the same setting: to GGGAGGAAGTGTGAAGGGACTTTTGTGGTGAGTGAT belongs 910; to GCCACGCAGTTCCCTTCCTGCGGCGTCCTCCACACC, 421. Turning to CTTCAGCCGCCACTTCCCCGCCCCCGCAGCCCGACA, the ETS1 binding intensity came out at 925. The same measure, in the same setting: the value for GAGCAGCGGGAGGAAGCTGCGGCGCGCAGAGCAGAG was 486. On the same count and under the same terms, to CCTCCCGGCTTCCGTTCCTTGACCACCTCCTTCTCG belongs 501; to ACTTCCAGGAAGCCCCATAGTCCAGAAACCCACACA, 402; to CCGAGACACATGGGATGTGGGCGGGAGGAGGAATTG, 941. On the same count and under the same terms, the value for CTCCCCCAGCACATCCTCTGCCACCGCTGCCTTTCC was 361; that for ACCAGAACAGGAAATGTTAGTGGTTGAGTTAACGGT was 5800; that for TGAAGTTCAGGGGGAAGTGGTTAGAGTCCCTGCGAG was 674. On to TCGGTGAAGGACGGAAGATGATAGCCACATTTCTTC, for which the ETS1 binding intensity was 485. Still for that read-out and setting: to GCACCGTGGCACTTCCGCGAGCGCCGCAGGCCCTGC belongs 360; to CACCTGCCTTGCTTCCTGCGGTGCAACCGGCGGGAG, 585.

In the case of CGAGCTCGCAAGAGGAAACCGCGGCGCGGAGGCAGC, the ETS1 binding intensity was determined as 1130. On the same count and under the same terms, to CAGCAAGCGTCCAGGAAGTGTGTGGGGGAGGTGTGG belongs 1920; to GACGGGATGTAGGTTTTCAGCCGTGGCCACAGGAGA, 559; to TCCCCTGTCTTCCGGAGGCTGCGGCGCAGCGGCGCA, 519.

Consider CGGGCCCGACGGAAACCATGTTTGTGGCTCGCAGCA, for which the ETS1 binding intensity worked out at 699. Regarding CCATGCGCTGCTTCCTTCCACTTACCGCCCTCGCAC, the ETS1 binding intensity was determined as 331. The same measure, in the same setting: to GCTTTGCAGTTTCCTCTGTGGAACACCACACACAGT belongs 494; to TCAGTGCACTCGGATGTTGGCCGCAGTTGGGGTTAT, 422; to TCCCGAGAGTGCGGCGGAAACCACGCGGCGCCGCCG, 1570. Take TTCTCTGATTTTCCTTCCGCTCCCACAGCCTCTCCC: the ETS1 binding intensity amounted to 612. Same read-out and setting: to TGGGGGCGGAAGCCTAAACCCCTCCCGCAGCCAGTC belongs 627. The same measure, in the same setting: to GCCTGAAGCAGAGGATGTGGCTTCTGGCCCTCCCCT belongs 1800. AGCCGGAGGCGGAAGGAGCAGCGCTACCGCAGCGTC: the ETS1 binding intensity worked out at 1130. The same measure, in the same setting: to CTCAGAGGCACCAAGGGAAGTGGTTAAAACAGAAAG belongs 1790. Still for that read-out and setting: the value for AATATAGGAAGTGTCAGCTAGGGAACTCAACCACAA was 382; that for TGGGATTCTCACTTCCGATCAGCGGTCCTGAACCCG was 622; that for GGAGCGGCGGAAGGGAGCTTGCGGCGGGAGGCTGAA was 485. Turning to TTCTCCACTTCCTTCTTTACCTCACCTACCACATAA, the ETS1 binding intensity was determined as 544.

The values are drawn from the supplement of paper PMC10681739.
